Experimental data from PubChem BioAssay AID588342 (National Center for Advancing Translational Sciences (NCATS), 2011).
About 25,000 (6.9%) of roughly 360,000 compounds were called active. Another 9% or so got no clear call; they are omitted. This excerpt belongs to a sample that is enriched for actives. Unmarked numbers belong to inactive results. Calls follow the shape of the dose curve; as a rule, active = well fitted inhibition curve with a large enough effect; inconclusive = small, poorly fitted or top-dose-only effect; inactive = flat fitted curve, though single readings scatter.

Target: Luciferin 4-monooxygenase (Photinus pyralis) (UniProt P08659)
Sequence (P08659 whole entry, looked up): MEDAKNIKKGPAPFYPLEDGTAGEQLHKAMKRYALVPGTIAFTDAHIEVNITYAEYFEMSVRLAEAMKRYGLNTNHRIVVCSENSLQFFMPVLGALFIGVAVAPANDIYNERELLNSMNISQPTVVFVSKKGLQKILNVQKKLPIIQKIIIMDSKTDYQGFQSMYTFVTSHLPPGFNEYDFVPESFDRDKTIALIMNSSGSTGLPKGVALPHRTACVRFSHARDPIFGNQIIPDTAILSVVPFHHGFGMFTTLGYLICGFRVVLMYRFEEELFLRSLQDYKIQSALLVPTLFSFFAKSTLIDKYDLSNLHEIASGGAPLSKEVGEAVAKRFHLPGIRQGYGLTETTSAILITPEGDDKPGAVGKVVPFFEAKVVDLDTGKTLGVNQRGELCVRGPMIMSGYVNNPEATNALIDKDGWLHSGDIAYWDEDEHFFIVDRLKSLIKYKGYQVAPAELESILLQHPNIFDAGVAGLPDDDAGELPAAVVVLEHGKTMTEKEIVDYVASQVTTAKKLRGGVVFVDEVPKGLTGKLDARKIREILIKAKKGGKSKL
Assay: qHTS profiling assay for firefly luciferase inhibitor/activator using purifed enzyme and Km concentrations of substrates (counterscreen for miR-21 project); also: nearly all actives have a fitted effect of over 55% in size;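 as to activity change, negative = inhibition: plate controls were vehicle for no effect and reference inhibitor for full effect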
Conditions: purified FLuc, luminescence inhibition; series mostly up to 57.5 µM; activity change, negative = inhibition: at the top concentration
Method in brief: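 Purified P. pyralis luciferase (10nM final) with 10uM D-luciferin and 10uM ATP (Km levels) in 50mM Tris acetate pH 7.5, 10mM Mg acetate, 0.01% Tween-20, 0.05% BSA; qHTS 6-point titration, ~60 µM downward; luminescence read.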
Potency is read from the fitted curve at half-maximal effect.

SMILES	activity change, negative = inhibition [%]	Potency
COc1cccc(/C=N\NC(=O)C2=NNC(=O)C2C)c1O (stereo not drawn)	–	6.01 µM (active)
CCc1ccc2oc(-c3ccc(N)cc3)nc2c1	–	0.19 µM (active)
COc1ccc(C)cc1Nc1nc2ccccc2c2nnc(C)n12	-5.86	–
Cn1cccc1/C=N/NC(=O)c1ccc(OC(F)(F)C(F)F)cc1	–	12 µM (active)
CC(=O)NCc1ccc(-c2csc(NC(=O)CCCc3nc4ccccc4c(=O)[nH]3)n2)cc1	-4.62	–
CC(C)(C)n1nc2c(c1NC(=O)c1cc3ccccc3o1)CSC2	3.62	–
CC1CCc2c(sc3c2C2=NS(=O)(=O)CCN2C=N3)C1 (stereo not drawn)	-12.8	–
O=C(Nc1ccccc1Cl)N1CCC(CN2CCCCC2)CC1	-3.25	–
COc1ccc(N2CCN(S(=O)(=O)c3ccc4c(c3)N(C(C)=O)CCO4)CC2)cc1	1.92	–
CN(C)c1ccnc2sc(C(=O)c3ccccc3)c(N)c12	–	5.36 µM (active)
COc1ccc(-c2nn(CC(=O)Nc3ccccc3F)c3c2cnc2ccc(F)cc23)cc1	5.92	–
CCOc1ccc(NC(=O)Cn2cc(C(=O)c3ccc(C)cc3)c(=O)c3cc4c(cc32)OCCO4)cc1	-1.33	–
CCOc1ccc(Nc2c(S(=O)(=O)c3ccccc3)cnc3ccccc23)cc1	-10.5	–
COc1ccc(-c2nnn(Cc3nc(N)nc(N4CCCCC4)n3)n2)cc1	0.313	–
CC(=O)C1=C(C)NC(=O)NC1c1cc(Br)ccc1OCC#N (stereo not drawn)	1.51	–
CCOc1ccc(C(=O)NCC(=O)N2CCN(c3ccc(C(F)(F)F)cn3)CC2)cc1	6.42	–
Cc1ccc(C(=O)Nc2ccccc2F)cc1S(=O)(=O)N1CCOCC1	-1.59	–
Cc1ccc2oc(=O)c3cnn(CC(=O)N4CCCCCC4)c3c2c1	-0.0331	–
O=C1/C(=C\Nc2ccccc2)CCN1c1ncccn1	–	23.9 µM (active)
Cc1ccsc1C(=O)OCC(=O)c1cc2ccccc2o1	–	5.36 µM (active)
CCOc1cc2[nH]c(=O)n(Cc3ccc(C(=O)NCCN(CC)CC)cc3)c(=O)c2cc1OCC	1.65	–
Cc1cccc(-n2ccnc2SCC(=O)Nc2cccc3ccccc23)c1C	-4.45	–
O=C(CN(c1cc(C(F)(F)F)ccc1Cl)S(=O)(=O)c1ccccc1)NCc1cccnc1	7.62	–

SMILES	activity change, negative = inhibition [%]	Potency
COC(=O)[C@H](C)NC(=O)Nc1ccc(OC(F)(F)F)cc1	0.295	–
C/C(=N\Nc1nc(Nc2ccccc2)nc(N2CCOCC2)n1)c1cccs1	–	19 µM (active)
CCN(CC)c1ccc(C2C(C(N)=O)=C(C)Nc3nc(SCc4ccccc4)nn32)cc1 (stereo not drawn)	-0.212	–
CCOc1ccc(Nc2ncnc3scc(-c4ccc(OC)cc4)c23)cc1	3.74	–
O=C(NCCc1cccc(F)c1)C1CCCN(c2nc3ccccc3s2)C1 (stereo not drawn)	-1.62	–
Cc1ccc(CNC(=O)CCc2c(C)nn(-c3ccc(N4CCCC4)nn3)c2C)cc1	-0.845	–
Cn1c(SCC(=O)Nc2nccs2)nnc1-c1cccnc1	2.95	–
CCOc1ccc(S(=O)(=O)Nc2ccc(S(=O)(=O)Nc3cc(OC)ccc3OC)cc2)cc1	1.85	–
CCn1c(SCc2ccccc2)nc2c(c1=O)SCC2	-2.37	–
COC(=O)C(NC(C)=O)(Nc1nc2c(s1)CCCC2)C(F)(F)F (stereo not drawn)	-1.43	–
CCC(=O)N1c2ccccc2CC1C(=O)N1CCN(c2ccccc2F)CC1 (stereo not drawn)	-2.51	–
Cc1ccc(CNC(=O)CSc2c(C)cnc3c2c(=O)n(C)c(=O)n3C)cc1	-0.897	–
O=C(CNC(=O)c1ccccc1Br)NNC(=O)c1cccs1	2.69	–
COc1cccc(CNC(=O)C(=O)NCC(c2cccs2)S(=O)(=O)c2ccccc2)c1 (stereo not drawn)	-0.915	–
O=C(CSc1nnc(COc2ccc(Cl)cc2)n1Cc1ccco1)N1CCNC1=O	5.23	–
CSc1ccc(/C=N\NC(=O)CC(=O)NC(C)C)cc1	-5.08	–
Cc1ccc(C)c(Oc2c(C(F)(F)F)oc3c(CN4CCN(C)CC4)c(O)ccc3c2=O)c1	-1.22	–
COc1ccc(OC(C)C(=O)NCCc2nc3ccccc3[nH]2)cc1 (stereo not drawn)	-0.594	–
Cc1cnc(NC(=O)CSc2nnc(-c3ccccc3)n2Cc2ccccc2)s1	-0.828	–
O=C(C1CC1)N1CCc2cc(Br)cc(S(=O)(=O)N3CCN(c4ccccc4F)CC3)c21	-7.45	–
Oc1cccc2ccc(/C=C/c3ccc(Br)s3)nc12	–	6.75 µM (active)
Cc1ccnc(NC(=O)c2ccoc2C)c1	–	16.9 µM (active)
COc1cc(OC)c(N(C)C(=O)c2cc3c(=O)oc4ccccc4c3s2)cc1Cl	-0.794	–

SMILES	activity change, negative = inhibition [%]	Potency
CCC[C@H]1CCCC/C=C\CCCC(=O)OCCN1C(=O)OC(C)(C)C	1.02	–
COc1cc(C)c(Cl)cc1S(=O)(=O)n1ccnc1	-8.56	–
COc1ccc(OC)c(/C=C/C(=O)OCC(=O)Nc2ccc3c(c2)OCCO3)c1	0.779	–
O=C(Cc1ccccc1)NNC(=O)C1CCN(c2ncccn2)CC1	-1.06	–
COc1ccccc1C(=O)NC(CCSC)C(=O)N1CCN(C(C)=O)CC1 (stereo not drawn)	-0.351	–
Cc1cc(-c2ccc(C)c(S(=O)(=O)N3c4ccccc4CC3C)c2)on1 (stereo not drawn)	3.15	–
Cc1nn(CC(=O)Nc2ccc3c(c2)nc(CN2CCCCC2)n3C)c(=O)c2ccccc12	3.59	–
COc1ccccc1CNC(=O)C(=O)NCC(c1cccs1)S(=O)(=O)c1cccs1 (stereo not drawn)	-10.2	–
CCN(c1ncnc2c1cnn2-c1ccc(C)cc1)C1CCCCC1	–	2.13 µM (active)
Cc1cccc(N2CCN(C(=O)c3oc(=O)c4ccccc4c3-c3ccccc3)CC2)c1C	-0.455	–
CC1Cc2cc(S(=O)(=O)CCC(=O)Nc3ccc(F)c(Cl)c3)ccc2N1C(=O)C1CC1 (stereo not drawn)	-7.53	–
CN(C)c1ccc(/C=N/NC(=O)C(O)c2ccc(Br)cc2)cc1 (stereo not drawn)	-17.4	–
CN1CCN(C(CNC(=O)c2ccccc2F)c2ccc3c(c2)OCO3)CC1 (stereo not drawn)	-1.47	–
O=C(Nc1cc(C(F)(F)F)ccc1Cl)c1ccc2c(c1)CCN2S(=O)(=O)c1ccccc1	-0.624	–
O=C(/C=C/c1ccc2c(c1)OCCO2)c1ccc(O)cc1	–	1.35 µM (active)
CSc1ccc(CCNC(=O)c2cc(C)nc3c2c(C)nn3-c2cccc(F)c2)cc1	-1.61	–
Cn1cc[n+](C)c1COc1ccc(C=O)cc1	-0.526	–
CCOC(=O)c1ccc(NC(=O)c2nc(SCc3ccc(F)cc3)ncc2Cl)cc1	-7.43	–
O=[N+]([O-])c1ccc(F)cc1Oc1nc(-c2cccnc2)nc2ccccc12	–	inactive
Cc1ccc(C(=O)N/N=C/c2sc(=O)n(Cc3cccc(C(=O)O)c3)c2Cl)cc1	–	16.9 µM (active)
Brc1ccccc1C1N=C(c2ccccc2)NO1 (stereo not drawn)	–	19 µM (active)
COc1ccccc1NC(=O)c1oc2ccccc2c1NC(=O)COc1ccccc1OC	4.13	–
